# PubChem BioAssay (Tox21)
# Inconclusive results are not listed. A number with no mark means an inactive call. Activity calls are given as the source filed them. Calls come from the whole dose curve.
# Test: qHTS assay to identify small molecule agonists of the progesterone receptor (PR) signaling pathway - cell viability counter screen (AID 1346799); note: nearly all actives have a fitted effect of over 45% in size
# Conditions: PR-UAS-bla HEK293T viability, CellTiter-Glo luminescence, 16 h; series mostly up to 92.4 µM; activity change, negative = cytotoxicity: at the top concentration
# Text: National Center for Advancing Translational Sciences [NCATS]
# NIH Chemical Genomics Center [NCGC]
# U.S. Environmental Protection Agency [EPA]
# National Institutes of Environmental Health Sciences [NIEHS]
# National Toxicology Program [NTP]
# U.S. Food and Drug Administration [FDA]
# Progesterone receptor (PR), a nuclear hormone receptor, plays an important role in development, metabolic homeostasis and reproduction. It is activated by the steroid hormone progesterone. Endocrine disrupting chemicals (EDCs) and their interactions with steroid hormone receptors like PR causes disruption of normal endocrine function. To identify the compounds that stimulate PR signaling, a PR-UAS-bla GripTite cell line i.e. PR-UAS-bla HEK293T (Invitrogen, Carlsbad, CA, USA) containing a beta-lactamase reporter gene under the control of an UAS response element was used to screen Tox21 10K compound library. The cytotoxicity of the Tox21 compound library against the PR-bla cell line was tested in parallel by measuring the cell viability using CellTiter-Glo assay in the same wells.
# Tox21 Assay Protocol Summary:
# PR-UAS-bla HEK293T cells were dispensed at 3,000 cells/5 uL of assay medium containing 2% charcoal stripped FBS per well into black wall/clear-bottom 1536-well plates using a Multidrop Combi (ThermoFisher Scientific, Waltham, MA) dispenser. After the assay plates were incubated at a 37C and 5% CO2 for 6 hr, 23 nL of compounds dissolved in DMSO, positive controls or DMSO only was transferred to the assay plate by a Pintool station (Kalypsys, San Diego, CA). The plates were incubated at 37C and 5% CO2 for 16 hr. Then 1 uL of LiveBLAzer B/G FRET substrate was added using a Flying Reagent Dispenser (FRD, Aurora Discovery, San Diego, CA), the plates were incubated at room temperature for 2 hours, and fluorescence intensity was measured by an Envision plate reader (PerkinElmer, Shelton, CT). For cell viability readout that measures cytotoxicity, 4 uL/well of CellTiter-Glo reagent was added into the assay plates using a FRD. After 30 min incubation at room temperature, the luminescence intensity in the plates was measured using a ViewLux (PerkinElmer) plate reader.
# % is set by controls: 0 for no effect and ±100 for the full control effect; potency is the fitted concentration of half-maximal effect.
SMILES,"activity change, negative = cytotoxicity",Potency
CCCOc1ccccc1-c1nc2n[nH]nc2c(=O)[nH]1,8.18% [at 42.5 µM],–
Cc1c(F)cc2c(=O)c(C(=O)O)cn3c2c1CCC3C (stereo not given),0.727% [at 42.5 µM],–
C=C[Si](OC)(OC)OC,2.75%,–
Nc1nc2c(ncn2CCC(CO)CO)c(=O)[nH]1,6.19% [at 42.5 µM],–
Nc1ccc2cc(S(=O)(=O)O)ccc2c1,-18.9%,–
COc1nc(C)nc(N)n1,2.74%,–
COc1cc(CCC(C)=O)ccc1O,-4.18%,–
Cc1nccn1CC1CCc2c(c3ccccc3n2C)C1=O (stereo not given),-25.7% [at 42.5 µM],–
CC(C)N1C(=O)c2ccccc2C1=O,12.1%,–
CN(C)N=Nc1ccccc1,5.3%,–
C=C(C)[C@H]1CC=C(C)CC1,10.1%,–
Nc1nc(F)nc2c1ncn2[C@@H]1O[C@H](CO)[C@@H](O)[C@@H]1O,-7.49% [at 42.5 µM],–
CC(C)CCCC(C)NCCC(C)C (stereo not given),8.84% [at 42.5 µM],–
CC(C)(O)c1ccccc1,–,58.6 µM (active)
CC(C)(C)C(=O)/C=C/c1ccc(Cl)cc1,17.2%,–
CC(C)CCCC(C)CCCC(C)CCCCC(C)CCCC(C)CCCC(C)C (stereo not given),-1.77% [at 42.5 µM],–
Cc1ccccc1C(=O)O,-5.2%,–
CCCOCC(C)OCC(C)O (stereo not given),-4.76%,–
CCCCCCOC(=O)c1ccccc1O,–,30.6 µM (active)
CC(O)CN(CCCN(C)C)CCCN(C)C (stereo not given),14.3%,–

SMILES,"activity change, negative = cytotoxicity",Potency
Cc1cc(C)cc(OCC2CNC(=O)O2)c1 (stereo not given),0.553% [at 42.5 µM],–
OCc1ccccn1,5.45% [at 42.5 µM],–
COC(=O)c1ccc(C(=O)OC)c(C(=O)OC)c1,0.0319%,–
CC(C)[N+](C)(C)CC(O)COc1cccc2ccccc12 (stereo not given),-9.81% [at 42.5 µM],–
NC(N)=NS(=O)(=O)c1ccc(N)cc1,6.92% [at 42.5 µM],–
O=c1[nH]c(=O)n([C@H]2O[C@H](CO)[C@@H](O)[C@@H]2O)cc1/C=C\Br,-6.91% [at 42.5 µM],–
Nc1cc(C(Cl)=C(Cl)Cl)c(S(N)(=O)=O)cc1S(N)(=O)=O,2.61% [at 42.5 µM],–
C=C(C)C(=O)NCCC[N+](C)(C)C,13.7%,–
COC(=O)CCCCCCCCC(=O)OC,-3.22%,–
CCCCCCCCCCC1CO1 (stereo not given),0.124%,–
CC/C=C\C#N,12%,–
CCC(C(=O)NC(N)=O)c1ccccc1 (stereo not given),19.2%,–
CCCC=O,1.41%,–
CCCCCCCCCCCCCCCCCCOCC(O)CO (stereo not given),0% [at 42.5 µM],–
NS(=O)(=O)c1cc2c(cc1C(F)(F)F)NC(Cc1ccccc1)NS2(=O)=O (stereo not given),3.27% [at 42.5 µM],–
C=CCOCC(O)CS(=O)(=O)O (stereo not given),-5.91%,–
C=C(C)C(=O)NCCCN(C)C,-3.75%,–
CC1CCN(CCCC(=O)c2ccc(F)cc2)CC1,-14.7% [at 42.5 µM],–
O=C1CC2(CCCC2)CC(=O)N1,0% [at 42.5 µM],–
NC(=O)c1c(Cl)cccc1Cl,-24.9%,–
